GDH-TPI inh: GDH-TPI coupling enzyme inhibitors, primary screen, artefact control for M. tuberculosis FBA inhibitor project, biochemical, absorbance, full deck; GDH-TPI coupled enzyme counterscreen, NADH absorbance; inhibition, % at 4.8 µM; 1.2% of 360,000 active; in the data active = inhibition above about 30%
Mtb FBA inh: Mtb FBA enzyme inhibitors, primary screen, biochemical, fluorescence, strain H37Rv. purified M. tuberculosis FBA, fluorescence read-out. inhibition, % at 1 µM. 2.3% of 360,000 active. AID 588726, 2011; in the data active = inhibition above about 27%
Target sequence (P9WQA3 whole entry, looked up): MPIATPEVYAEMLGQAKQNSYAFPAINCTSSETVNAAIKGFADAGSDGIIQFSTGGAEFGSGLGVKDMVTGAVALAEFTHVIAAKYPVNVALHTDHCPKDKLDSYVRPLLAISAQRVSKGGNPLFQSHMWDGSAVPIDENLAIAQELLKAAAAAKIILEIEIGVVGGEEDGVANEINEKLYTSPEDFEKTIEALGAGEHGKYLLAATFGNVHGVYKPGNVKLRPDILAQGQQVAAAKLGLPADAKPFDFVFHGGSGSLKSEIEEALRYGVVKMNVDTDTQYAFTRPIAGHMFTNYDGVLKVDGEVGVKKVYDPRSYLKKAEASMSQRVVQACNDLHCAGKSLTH
Mtb BioA inh: M. tuberculosis BioA enzyme inhibitors, primary screen, biochemical, plate reader, single point, HTS; purified M. tuberculosis BioA enzyme; inhibition, % at 9.99 µM; 0.096% of 360,000 active; in the data active = inhibition above about 40%
Mtb hypoxia rep: PubChem AID 1159583 | M. tuberculosis hypoxia-regulated fluorescent reporter, fluorescence | fluorescence inhibition, % (concentration not given with the values) | 0.1% of 300,000 active; in the data active = fluorescence inhibition mostly above about 23%, no sharp cut-off; inactive = mostly below about 17%
FadD28 FP inh: inhibitors of FadD28 bisubstrate probe binding, primary screen, biochemical, fluorescence polarization, single point; 0.22% of 360,000 active; AID 588549, 2011; inhibition, % at 12.5 µM; Mycobacterium tuberculosis FadD28 fatty-acid-AMP ligase; in the data active = inhibition above about 8.5%, passing the limit was not always enough
Of the large screens only hits and unclear results are named; the others gave an inactive call. A selection: hits, their analogues and other compounds. The true share with any hit is near 2.9%.

O=C(ON=C1CCCc2ccccc21)C1CC1	none (no result: GDH-TPI inh, Mtb FBA inh, Mtb BioA inh, FadD28 FP inh)
CCCc1cc(-n2cnc3ccccc32)n2c(nc3ccccc32)c1C#N	none
O=c1[nH]c(=S)n(Cc2ccc(F)cc2)c(O)c1C=NCc1cccnc1	GDH-TPI inh 35.0
COc1cc2c(cc1/C=C/C(=O)O)OC(C)C2 (stereo not given)	Mtb FBA inh active
Nc1ncnc(N)c1N=Nc1ccccc1	none
CCOC(=O)c1sc(NN=Cc2cccc(C)c2)nc1C	none (no result: GDH-TPI inh, Mtb FBA inh, Mtb BioA inh, FadD28 FP inh)
COc1cccc(C(=O)Nc2ccc3c(c2)C(=O)N(C)C[C@H](OC)[C@@H](C)CN(C(C)=O)[C@H](C)CO3)c1	none (no result: GDH-TPI inh, Mtb FBA inh, Mtb hypoxia rep, FadD28 FP inh)
COc1cccc(-c2nnc(NC(=O)c3cccs3)s2)c1	GDH-TPI inh 35.4 (no result: Mtb BioA inh)
C[C@H]1CN([C@@H](C)CO)C(=O)c2cc(-c3ccccc3F)cnc2O[C@@H]1CN(C)C(=O)C1CCC1	none (no result: GDH-TPI inh, Mtb FBA inh, Mtb hypoxia rep, FadD28 FP inh)
COC(=O)C1C[C@@]2(O)C(O)C(O)C(O)CC2N1CC=Cc1ccccc1 (stereo not given in full)	none (no result: GDH-TPI inh, Mtb FBA inh, Mtb BioA inh, FadD28 FP inh)
CC1(C)OC(C)(C)/C(=C\c2ccc(OCC(N)=O)cc2)C1=O	GDH-TPI inh 34.8
CSC(=NS(=O)(=O)c1ccc(N)cc1)NS(=O)(=O)c1cccs1	FadD28 FP inh 17.2 (no result: Mtb BioA inh)
COc1cc(/C=C/c2cc(OC(C)=O)c3ccccc3n2)c(OC(C)=O)c([N+](=O)[O-])c1	GDH-TPI inh 37
C[C@H](CO)N1C[C@H](C)[C@@H](CN(C)CC2CCCCC2)Oc2ccc(NC(=O)c3ccncc3)cc2C1=O	none (no result: GDH-TPI inh, Mtb FBA inh, Mtb hypoxia rep, FadD28 FP inh)
CNC(=O)/C(C#N)=C/c1c(N2CC(C)OC(C)C2)nc2ccccn2c1=O (stereo not given)	Mtb FBA inh 123.9 (no result: Mtb BioA inh)
COc1ccccc1-c1cc(C(F)(F)F)nc(N2CCN(c3ccccc3)CC2)n1	Mtb FBA inh 27.9
Cc1ccccc1S(=O)(=O)Nc1nc2ccccc2nc1N1CCc2ccccc2C1	none
CSC(=NC(C)c1ccccc1)NS(=O)(=O)c1cccs1 (stereo not given)	none
O=c1[nH]ncc(N/N=C\c2cccs2)c1Cl	GDH-TPI inh 35.9 (no result: Mtb BioA inh, Mtb hypoxia rep)
COCc1cc(C)nc(OCC(=O)N/N=C/c2ccc(O)cc2O)c1C#N	GDH-TPI inh 35 (no result: Mtb BioA inh, Mtb hypoxia rep)
N/C(=N\[N+](=O)[O-])N/N=C/c1ccc(O)cc1	GDH-TPI inh 37 (no result: Mtb hypoxia rep)
Cc1c(OCc2nn[nH]n2)ccc2c3c(c(=O)oc12)CCCC3	Mtb FBA inh 124.4
COc1ccccc1CCN=C(N)NS(=O)(=O)c1ccc(F)cc1	none
O=C(NN=Cc1ccc(N(CCCl)CCCl)cc1)C(=O)c1c[nH]c2ccccc12	GDH-TPI inh 43
O=C(Cc1cc(=O)oc2cc(O)ccc12)NN=Cc1ccc(N(CCCl)CCCl)cc1	GDH-TPI inh 56, Mtb FBA inh 182
CN(C)c1ccc(C=NNC(=O)CC#N)cc1	none (no result: GDH-TPI inh, Mtb FBA inh, Mtb BioA inh, FadD28 FP inh)
CC(=NNC(=O)CN1CCN(c2ccc(F)cc2)CC1)c1ccco1	none (no result: GDH-TPI inh, Mtb FBA inh, Mtb BioA inh, FadD28 FP inh)
COc1ccc(CN(C)C[C@H]2Oc3ccc(NC(=O)Nc4cccc5ccccc45)cc3CC(=O)N([C@@H](C)CO)C[C@H]2C)cc1	none (no result: GDH-TPI inh, Mtb FBA inh, Mtb hypoxia rep, FadD28 FP inh)
CNC(=S)N/N=C/c1c(C(=O)OC)cnn1-c1ccc(F)cc1F	GDH-TPI inh 46.2 (no result: Mtb hypoxia rep)
CCc1ccc(/C=N/Nc2ncnc3nc[nH]c23)cc1	GDH-TPI inh 71 (no result: Mtb BioA inh, Mtb hypoxia rep)
COC(=O)c1ccc(NC(=S)NC2c3ccccc3CC2O)cc1 (stereo not given)	FadD28 FP inh 21.9 (no result: Mtb BioA inh)
Cc1ccc(NC(=O)c2cc3ccccc3o2)cc1S(=O)(=O)N(C)C	none
O=C(O)C[C@H]1C[C@@H]2c3cc(NC(=O)Nc4ccccc4)ccc3O[C@@H]2[C@@H](CO)O1	none (no result: GDH-TPI inh, Mtb FBA inh, Mtb hypoxia rep, FadD28 FP inh)
Cc1noc(/C=C/N(C)C)c1S(=O)(=O)N1CCC(C(=O)Nc2ccc(Cl)cc2)CC1	none
O=S(=O)(O)c1ccc(O)c2cc(Nc3ccccc3)ccc12	FadD28 FP inh 59
CCON=CC1=C(O)C(C(=O)OC)C(C)(C)CC1=O (stereo not given)	none (no result: GDH-TPI inh, Mtb FBA inh, Mtb BioA inh, FadD28 FP inh)
COC(=O)c1ccc(NC(=S)Nc2ccccc2)cc1	none
COCCN=C1NC(c2ccccc2)C(C(=O)OC)=C(C)N1Cc1ccccc1 (stereo not given)	none (no result: GDH-TPI inh, Mtb FBA inh, Mtb BioA inh, FadD28 FP inh)
O=c1[nH]ncc(NN=Cc2ccncc2)c1Cl	none (no result: GDH-TPI inh, Mtb FBA inh, Mtb BioA inh, FadD28 FP inh)
COc1ccc(C2C=C(c3ccccc3)Nc3nnnn32)cc1 (stereo not given)	none
O=C(Nc1nnc(SCc2cccc(F)c2)s1)c1ccco1	none (no result: Mtb BioA inh)

Assay outcomes: PubChem, several laboratories
